In the supplement of paper PMC11732987, “Enantioselective OTUD7B fragment discovery through chemoproteomics screening and high-throughput optimisation” (Communications Chemistry, 2025):

Legend:
Test in all cases: log2 ratio of Biotin-Ahx-Ub-VS probe labelling (fragment/DMSO); higher = less target engagement (more negative = stronger competition), active = hit call of the paper (q ≤ 0.05, log2 ratio ≤ -1)
Conditions in all cases: compound concentration: 200 uM; treatment time: 3 h
[1] = target: USP34 (UniProt Q70CQ2)
Procedure, shortened: (§1)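 Using Biotin-Ahx-Ub-VS at 0.5 µM final for 1 h, DUBs were labelled in HEK293T lysate (495 µg per sample) that had first been treated in triplicate with fragment at 200 µM or vehicle for 3 h. NeutrAvidin enrichment, LysC and trypsin digestion and diaPASEF LC-MS/MS followed. Spectronaut label-free quantities were global-median-normalised. Values are average log2 fragment/vehicle ratios by unpaired t-test, using proteins with ≥2 unique peptides.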

[2] = target: T1, USP36 (UniProt Q9P275)
T1 sequence (whole entry): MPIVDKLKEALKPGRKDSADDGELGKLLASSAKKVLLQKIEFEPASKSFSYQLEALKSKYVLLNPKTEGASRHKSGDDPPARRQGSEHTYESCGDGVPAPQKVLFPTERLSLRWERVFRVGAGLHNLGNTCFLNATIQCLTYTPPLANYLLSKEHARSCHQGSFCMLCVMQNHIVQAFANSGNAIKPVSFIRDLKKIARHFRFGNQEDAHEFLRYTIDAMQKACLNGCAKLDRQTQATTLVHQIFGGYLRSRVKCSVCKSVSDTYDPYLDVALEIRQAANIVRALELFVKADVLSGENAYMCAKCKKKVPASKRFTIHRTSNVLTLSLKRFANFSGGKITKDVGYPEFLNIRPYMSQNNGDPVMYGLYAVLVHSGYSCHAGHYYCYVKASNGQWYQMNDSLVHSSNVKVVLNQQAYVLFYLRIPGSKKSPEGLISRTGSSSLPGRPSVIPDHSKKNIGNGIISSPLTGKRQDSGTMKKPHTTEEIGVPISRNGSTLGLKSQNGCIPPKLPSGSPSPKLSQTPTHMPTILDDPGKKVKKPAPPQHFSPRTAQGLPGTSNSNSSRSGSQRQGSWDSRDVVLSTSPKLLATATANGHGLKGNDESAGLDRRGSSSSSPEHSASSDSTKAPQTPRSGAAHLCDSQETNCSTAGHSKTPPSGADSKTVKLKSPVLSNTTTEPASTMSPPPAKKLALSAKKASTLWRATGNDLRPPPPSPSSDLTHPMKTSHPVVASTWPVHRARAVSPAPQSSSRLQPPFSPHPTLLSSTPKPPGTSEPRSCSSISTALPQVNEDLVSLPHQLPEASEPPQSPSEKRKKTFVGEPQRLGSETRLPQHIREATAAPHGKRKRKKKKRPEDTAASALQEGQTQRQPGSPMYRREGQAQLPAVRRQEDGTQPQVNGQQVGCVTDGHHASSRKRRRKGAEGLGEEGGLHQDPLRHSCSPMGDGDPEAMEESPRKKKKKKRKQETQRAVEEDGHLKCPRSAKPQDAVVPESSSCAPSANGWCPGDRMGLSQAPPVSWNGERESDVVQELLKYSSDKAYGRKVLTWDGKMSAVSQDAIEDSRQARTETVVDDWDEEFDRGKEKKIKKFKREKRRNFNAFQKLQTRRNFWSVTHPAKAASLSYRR
Procedure, shortened: as §1

[3] = target: T2, USP38 (UniProt Q8NB14)
T2 sequence (whole entry): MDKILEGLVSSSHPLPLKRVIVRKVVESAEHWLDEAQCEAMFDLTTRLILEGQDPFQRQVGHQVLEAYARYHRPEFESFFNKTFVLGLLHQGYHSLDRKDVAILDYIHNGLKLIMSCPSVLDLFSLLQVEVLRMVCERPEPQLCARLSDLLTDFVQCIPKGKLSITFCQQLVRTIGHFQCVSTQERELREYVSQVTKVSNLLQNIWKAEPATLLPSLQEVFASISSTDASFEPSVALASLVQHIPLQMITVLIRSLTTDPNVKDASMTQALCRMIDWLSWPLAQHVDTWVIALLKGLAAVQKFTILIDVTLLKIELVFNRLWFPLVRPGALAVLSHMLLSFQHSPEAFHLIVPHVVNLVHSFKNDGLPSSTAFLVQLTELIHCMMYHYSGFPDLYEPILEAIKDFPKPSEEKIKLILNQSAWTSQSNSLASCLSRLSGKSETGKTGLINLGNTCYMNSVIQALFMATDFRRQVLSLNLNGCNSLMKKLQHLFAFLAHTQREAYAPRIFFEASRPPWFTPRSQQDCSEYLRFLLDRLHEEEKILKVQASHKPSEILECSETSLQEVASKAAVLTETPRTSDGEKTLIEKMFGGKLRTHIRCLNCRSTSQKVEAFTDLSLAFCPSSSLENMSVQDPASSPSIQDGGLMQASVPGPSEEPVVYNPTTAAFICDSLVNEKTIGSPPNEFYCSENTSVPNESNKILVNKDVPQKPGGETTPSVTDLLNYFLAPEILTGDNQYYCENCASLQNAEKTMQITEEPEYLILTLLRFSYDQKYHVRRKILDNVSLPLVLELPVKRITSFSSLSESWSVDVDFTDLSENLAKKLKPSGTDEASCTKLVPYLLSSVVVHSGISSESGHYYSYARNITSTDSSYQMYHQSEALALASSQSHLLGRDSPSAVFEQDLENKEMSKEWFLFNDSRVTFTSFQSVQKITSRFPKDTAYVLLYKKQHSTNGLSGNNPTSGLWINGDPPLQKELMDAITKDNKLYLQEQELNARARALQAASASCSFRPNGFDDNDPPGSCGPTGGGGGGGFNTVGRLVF
Procedure, shortened: as §1

[4] = target: T3, USP39 (UniProt Q53GS9)
T3 sequence (whole entry): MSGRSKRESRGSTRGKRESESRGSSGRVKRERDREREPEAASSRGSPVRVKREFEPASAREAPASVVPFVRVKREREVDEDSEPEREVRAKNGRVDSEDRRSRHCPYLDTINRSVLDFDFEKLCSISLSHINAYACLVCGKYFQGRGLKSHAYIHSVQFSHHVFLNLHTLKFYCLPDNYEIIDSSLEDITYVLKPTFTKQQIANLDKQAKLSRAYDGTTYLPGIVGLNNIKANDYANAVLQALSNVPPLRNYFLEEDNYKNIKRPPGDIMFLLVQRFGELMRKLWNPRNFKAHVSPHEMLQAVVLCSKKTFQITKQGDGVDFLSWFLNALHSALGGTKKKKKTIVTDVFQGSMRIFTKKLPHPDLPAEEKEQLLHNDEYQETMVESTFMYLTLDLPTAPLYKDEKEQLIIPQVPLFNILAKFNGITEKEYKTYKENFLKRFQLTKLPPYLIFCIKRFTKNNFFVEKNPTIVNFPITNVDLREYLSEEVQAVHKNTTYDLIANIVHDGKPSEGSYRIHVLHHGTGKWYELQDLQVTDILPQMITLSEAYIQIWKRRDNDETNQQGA
Procedure, shortened: as §1

[5] = target: T4, USP4 (UniProt Q13107)
T4 sequence (whole entry): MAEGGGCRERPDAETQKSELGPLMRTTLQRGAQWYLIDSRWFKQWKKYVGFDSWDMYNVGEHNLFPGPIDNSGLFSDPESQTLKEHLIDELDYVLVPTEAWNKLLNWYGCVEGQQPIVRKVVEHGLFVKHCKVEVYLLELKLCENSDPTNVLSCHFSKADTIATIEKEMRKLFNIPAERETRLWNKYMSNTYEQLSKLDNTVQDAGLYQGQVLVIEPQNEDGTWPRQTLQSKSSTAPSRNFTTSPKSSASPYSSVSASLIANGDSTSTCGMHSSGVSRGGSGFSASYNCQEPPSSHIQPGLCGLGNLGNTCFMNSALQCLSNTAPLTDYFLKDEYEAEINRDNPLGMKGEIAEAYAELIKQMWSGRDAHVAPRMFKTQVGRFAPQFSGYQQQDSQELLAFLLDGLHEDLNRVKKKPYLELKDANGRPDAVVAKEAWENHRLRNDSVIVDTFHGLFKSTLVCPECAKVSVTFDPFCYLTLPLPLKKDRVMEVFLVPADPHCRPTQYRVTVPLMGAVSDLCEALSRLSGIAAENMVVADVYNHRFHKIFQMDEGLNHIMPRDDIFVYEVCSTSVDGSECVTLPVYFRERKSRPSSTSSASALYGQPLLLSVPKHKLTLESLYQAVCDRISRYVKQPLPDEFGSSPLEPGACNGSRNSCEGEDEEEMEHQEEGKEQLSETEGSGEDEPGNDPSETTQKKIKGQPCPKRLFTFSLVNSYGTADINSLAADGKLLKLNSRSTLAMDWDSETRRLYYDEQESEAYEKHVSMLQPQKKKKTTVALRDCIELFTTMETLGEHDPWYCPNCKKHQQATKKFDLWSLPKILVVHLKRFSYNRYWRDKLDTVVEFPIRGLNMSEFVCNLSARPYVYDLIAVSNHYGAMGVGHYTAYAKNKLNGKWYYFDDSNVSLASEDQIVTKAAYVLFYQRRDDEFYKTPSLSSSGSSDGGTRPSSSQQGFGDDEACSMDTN
Procedure, shortened: as §1

Measured: log2 ratio of Biotin-Ahx-Ub-VS probe labelling

Sequence of USP34 (Q70CQ2 whole entry, the tested form may be a part): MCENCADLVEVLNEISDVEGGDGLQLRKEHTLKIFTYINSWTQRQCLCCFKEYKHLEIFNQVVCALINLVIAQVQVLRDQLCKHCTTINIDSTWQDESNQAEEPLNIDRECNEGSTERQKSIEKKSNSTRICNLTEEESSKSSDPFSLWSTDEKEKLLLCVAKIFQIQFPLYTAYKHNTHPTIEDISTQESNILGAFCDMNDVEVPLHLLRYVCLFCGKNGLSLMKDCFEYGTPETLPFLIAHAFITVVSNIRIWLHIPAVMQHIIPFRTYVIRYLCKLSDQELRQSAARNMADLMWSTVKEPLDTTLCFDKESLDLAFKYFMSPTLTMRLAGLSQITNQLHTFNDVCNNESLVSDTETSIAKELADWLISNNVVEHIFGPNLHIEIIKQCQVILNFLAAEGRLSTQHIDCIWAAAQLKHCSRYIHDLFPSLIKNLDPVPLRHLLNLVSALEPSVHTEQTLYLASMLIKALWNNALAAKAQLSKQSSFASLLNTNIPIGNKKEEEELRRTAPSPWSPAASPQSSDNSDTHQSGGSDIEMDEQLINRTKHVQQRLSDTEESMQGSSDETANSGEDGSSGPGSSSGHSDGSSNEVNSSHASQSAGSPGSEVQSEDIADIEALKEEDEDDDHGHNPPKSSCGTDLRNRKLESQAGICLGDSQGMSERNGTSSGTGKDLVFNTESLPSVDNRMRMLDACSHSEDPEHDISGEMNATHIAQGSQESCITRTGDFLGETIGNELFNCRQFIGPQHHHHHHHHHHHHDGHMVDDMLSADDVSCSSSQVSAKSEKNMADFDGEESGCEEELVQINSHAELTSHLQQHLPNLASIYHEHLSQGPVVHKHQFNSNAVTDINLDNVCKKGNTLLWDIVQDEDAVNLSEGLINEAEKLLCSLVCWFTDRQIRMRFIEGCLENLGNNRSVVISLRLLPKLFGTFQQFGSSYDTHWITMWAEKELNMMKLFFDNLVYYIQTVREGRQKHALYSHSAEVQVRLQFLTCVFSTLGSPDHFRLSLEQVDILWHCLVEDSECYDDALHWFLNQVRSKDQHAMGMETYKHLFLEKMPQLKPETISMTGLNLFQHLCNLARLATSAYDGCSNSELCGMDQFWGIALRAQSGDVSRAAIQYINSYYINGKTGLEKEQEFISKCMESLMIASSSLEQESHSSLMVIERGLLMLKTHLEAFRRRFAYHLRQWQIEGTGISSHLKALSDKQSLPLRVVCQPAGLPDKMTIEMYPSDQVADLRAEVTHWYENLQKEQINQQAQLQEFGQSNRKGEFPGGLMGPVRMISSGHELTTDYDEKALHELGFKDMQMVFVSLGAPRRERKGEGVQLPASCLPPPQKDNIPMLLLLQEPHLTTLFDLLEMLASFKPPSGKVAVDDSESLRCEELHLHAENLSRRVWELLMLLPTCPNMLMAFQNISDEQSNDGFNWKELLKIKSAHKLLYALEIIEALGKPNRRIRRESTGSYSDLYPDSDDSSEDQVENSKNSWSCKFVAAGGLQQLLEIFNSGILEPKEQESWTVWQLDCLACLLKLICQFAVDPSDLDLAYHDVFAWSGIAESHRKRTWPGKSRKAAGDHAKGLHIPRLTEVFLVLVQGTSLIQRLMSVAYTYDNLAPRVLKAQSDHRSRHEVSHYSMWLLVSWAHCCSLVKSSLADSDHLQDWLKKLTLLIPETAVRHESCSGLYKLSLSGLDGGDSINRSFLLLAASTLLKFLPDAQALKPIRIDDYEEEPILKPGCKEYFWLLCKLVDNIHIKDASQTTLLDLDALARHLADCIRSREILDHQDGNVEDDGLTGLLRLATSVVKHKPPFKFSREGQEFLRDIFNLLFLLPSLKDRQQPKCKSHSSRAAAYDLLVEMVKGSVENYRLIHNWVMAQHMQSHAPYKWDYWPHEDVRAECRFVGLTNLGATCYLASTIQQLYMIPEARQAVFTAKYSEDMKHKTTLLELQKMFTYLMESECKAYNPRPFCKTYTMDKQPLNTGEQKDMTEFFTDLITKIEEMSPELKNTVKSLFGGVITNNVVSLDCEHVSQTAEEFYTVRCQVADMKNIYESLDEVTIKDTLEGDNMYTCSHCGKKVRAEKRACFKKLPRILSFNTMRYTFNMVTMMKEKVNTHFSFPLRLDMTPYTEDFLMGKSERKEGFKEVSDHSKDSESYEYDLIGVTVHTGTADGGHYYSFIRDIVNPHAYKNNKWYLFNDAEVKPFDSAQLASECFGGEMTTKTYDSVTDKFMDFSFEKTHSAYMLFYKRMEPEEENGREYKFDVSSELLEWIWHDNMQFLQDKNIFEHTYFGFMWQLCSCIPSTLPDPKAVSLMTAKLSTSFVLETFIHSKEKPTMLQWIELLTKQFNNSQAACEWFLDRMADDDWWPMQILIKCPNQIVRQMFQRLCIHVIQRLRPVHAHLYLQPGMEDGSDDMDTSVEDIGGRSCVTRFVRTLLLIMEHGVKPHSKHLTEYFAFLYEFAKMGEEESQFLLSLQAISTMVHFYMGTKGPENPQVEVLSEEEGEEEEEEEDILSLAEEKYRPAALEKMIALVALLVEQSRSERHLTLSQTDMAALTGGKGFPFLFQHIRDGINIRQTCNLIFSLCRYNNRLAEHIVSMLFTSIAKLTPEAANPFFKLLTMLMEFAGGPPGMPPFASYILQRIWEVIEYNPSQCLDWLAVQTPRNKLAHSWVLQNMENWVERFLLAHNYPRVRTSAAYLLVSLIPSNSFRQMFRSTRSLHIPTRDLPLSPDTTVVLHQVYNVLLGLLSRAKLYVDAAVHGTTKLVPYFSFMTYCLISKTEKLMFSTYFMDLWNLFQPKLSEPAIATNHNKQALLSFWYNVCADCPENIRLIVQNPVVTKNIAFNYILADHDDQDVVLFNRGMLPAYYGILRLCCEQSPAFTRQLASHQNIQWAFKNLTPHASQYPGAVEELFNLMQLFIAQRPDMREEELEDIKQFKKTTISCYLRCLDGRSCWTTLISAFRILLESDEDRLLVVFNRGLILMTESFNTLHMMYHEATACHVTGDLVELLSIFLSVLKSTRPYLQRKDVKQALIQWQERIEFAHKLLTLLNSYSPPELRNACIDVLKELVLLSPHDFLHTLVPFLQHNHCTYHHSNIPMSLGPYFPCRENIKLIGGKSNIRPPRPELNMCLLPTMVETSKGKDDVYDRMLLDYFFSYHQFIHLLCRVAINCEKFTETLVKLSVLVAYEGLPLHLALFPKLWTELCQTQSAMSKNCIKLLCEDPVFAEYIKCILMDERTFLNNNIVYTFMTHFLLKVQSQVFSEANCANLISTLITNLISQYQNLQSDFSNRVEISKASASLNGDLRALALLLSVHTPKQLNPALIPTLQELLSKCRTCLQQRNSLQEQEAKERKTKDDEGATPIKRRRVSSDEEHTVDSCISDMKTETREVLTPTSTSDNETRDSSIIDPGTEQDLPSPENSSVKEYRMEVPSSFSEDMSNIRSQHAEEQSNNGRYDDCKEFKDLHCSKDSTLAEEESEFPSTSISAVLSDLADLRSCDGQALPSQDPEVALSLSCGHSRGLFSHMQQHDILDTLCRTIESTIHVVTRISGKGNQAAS

COc1ccc(C2CCCN2C(=O)CCl)c(OC)c1 (stereo not given)
inactive: [1] -0.0529 | [2] -0.129 | [3] -0.231 | [4] 0.128 | [5] -0.347
